# Results filed as inconclusive are left out. Entries that show only a call come without a potency. Active and inactive are the calls of the source. Calls follow the shape of the dose curve; as a rule, active = well fitted curve in the direction sought with a large enough effect; inconclusive = small, poorly fitted or top-dose-only effect, or another doubt; inactive = no such curve, though single readings can be large; an effect the other way counts as inactive or inconclusive.
# Columns and labels:
# [1] = Quantitative High-Throughput drug screen in 47 multiple myeloma cell lines against the NCATS MIPE library collection: KMS12PE_JCRB cell viability assay (AID 1918972); settings: KMS12PE myeloma viability, CellTiter-Glo ATP, 48 h; series mostly up to 45.8 µM; also: nearly all actives have a fitted effect of over 30% in size; also: potency is read from the fitted curve at half-maximal effect
# Summary of the method: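 Myeloma cells (500 per well) were exposed to MIPE 4.0 compounds by pin transfer and incubated 48 hours at 37C, 5% CO2. Viability was read as ATP by CellTiter-Glo luminescence, normalised to DMSO (100%) and media-only (0%) wells.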
# [2] = Quantitative High-Throughput drug screen in 47 multiple myeloma cell lines against the NCATS MIPE library collection: KMS26_JCRB cell viability assay (AID 1918975); settings: KMS26 myeloma cells viability, CellTiter-Glo ATP, 48 h; series mostly up to 45.8 µM; also: nearly all actives have a fitted effect of over 45% in size; also: potency is read from the fitted curve at half-maximal effect
# Summary of the method: (§1)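 CellTiter-Glo luminescence (ATP) after 48 h compound exposure, 37C/5% CO2; 500 cells/well; MIPE 4.0 approved/investigational drugs pinned in; DMSO = 100%, media only = 0% viability.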
# [3] = Quantitative High-Throughput drug screen in 47 multiple myeloma cell lines against the NCATS MIPE library collection: NCIH929_DSMZ cell viability assay (AID 1918978); settings: NCI-H929 myeloma viability, CellTiter-Glo ATP, 48 h; series mostly up to 45.8 µM; also: nearly all actives have a fitted effect of over 35% in size; also: potency is read from the fitted curve at half-maximal effect
# Summary of the method: (§2)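 Myeloma cells (500/well) treated with MIPE 4.0 compounds for 48 h at 37 °C, 5% CO2. Viability read as ATP via CellTiter-Glo luminescence after 5 min at RT; DMSO-only wells = 100%, media-only = 0% viability.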
# [4] = Quantitative High-Throughput drug screen in 47 multiple myeloma cell lines against the NCATS MIPE library collection: OCIMY1_PLB cell viability assay (AID 1918979); settings: OCI-MY1 myeloma viability, CellTiter-Glo ATP, 48 h; series mostly up to 45.8 µM; also: nearly all actives have a fitted effect of over 35% in size; also: potency is read from the fitted curve at half-maximal effect
# Summary of the method: as §2
# [5] = Quantitative High-Throughput drug screen in 47 multiple myeloma cell lines against the NCATS MIPE library collection: MOLP8_DSMZ cell viability assay (AID 1918977); settings: MOLP8 myeloma viability, CellTiter-Glo ATP luminescence, 48 h; series mostly up to 45.8 µM; also: nearly all actives have a fitted effect of over 45% in size
# Summary of the method: as §2
# [6] = Quantitative High-Throughput drug screen in 47 multiple myeloma cell lines against the NCATS MIPE library collection: MM1S_ATCC cell viability assay (AID 1918980); settings: MM1S myeloma viability, CellTiter-Glo ATP luminescence, 48 h; series mostly up to 45.8 µM; also: nearly all actives have a fitted effect of over 45% in size; also: potency is read from the fitted curve at half-maximal effect
# Summary of the method: as §2
# [7] = Quantitative High-Throughput drug screen in 47 multiple myeloma cell lines against the NCATS MIPE library collection: MMM1_PLB cell viability assay (AID 1918976); settings: MMM1 myeloma cells viability, CellTiter-Glo, 48 h; series mostly up to 45.8 µM; also: potency is read from the fitted curve at half-maximal effect; nearly all actives have a fitted effect of over 35% in size
# Summary of the method: as §2
# [8] = Quantitative High-Throughput drug screen in 47 multiple myeloma cell lines against the NCATS MIPE library collection: KMS20_JCRB cell viability assay (AID 1918973); settings: CellTiter-Glo ATP, 48 h; series mostly up to 45.8 µM; also: nearly all actives have a fitted effect of over 45% in size; also: potency is read from the fitted curve at half-maximal effect
# Summary of the method: as §1
# [9] = Quantitative High-Throughput drug screen in 47 multiple myeloma cell lines against the NCATS MIPE library collection: KMS21BM_JCRB cell viability assay (AID 1918974); settings: ATP luminescence, 48 h; viability: at 45.8 µM (top of the series)
# Summary of the method: as §1
compound,measurement,setting,value
CC1=C(C(=O)Nc2cc3cn[nH]c3cc2F)C(c2ccc(Cl)cc2F)N=C(c2ccnc(Cl)c2)N1 (configuration not stated),Potency,[1],16.6 µM (active)
same,Potency,[2],inactive
same,Potency,[3],14.8 µM (active)
same,Potency,[4],inactive
COc1ccc(Nc2nccc(NCCO)n2)cc1,Potency,[2],inactive
same,Potency,[3],inactive
OC[C@H]1OC(O)C[C@@H](O)[C@H]1O (some centres not stated),Potency,[2],inactive
same,Potency,[5],inactive
same,Potency,[4],inactive
same,Potency,[6],inactive
Cc1cc(O)c2c(c1)C(=O)c1cccc(O)c1C2=O,Potency,[2],inactive
same,Potency,[5],inactive
same,Potency,[3],inactive
same,Potency,[4],inactive
CCN(CC)CCCCNc1ncc2c(n1)N(C)C(=O)N(c1c(Cl)c(OC)cc(OC)c1Cl)C2,Potency,[1],inactive
same,Potency,[7],9.35 µM (active)
same,Potency,[3],inactive
same,Potency,[6],4.69 µM (active)
CC(C)n1cnc2c(NCCc3ccc(O)cc3)nc(-c3csc4ccccc34)nc21,Potency,[8],7.43 µM (active)
same,Potency,[2],11.8 µM (active)
same,Potency,[4],20.9 µM (active)
same,Potency,[6],0.743 µM (active)
O=S(=O)(O)CCSSCCS(=O)(=O)O,Potency,[2],inactive
same,Potency,[6],18.7 µM (active)
Cc1cc(C(=O)NOCCO)c(Nc2ccc(I)cc2F)n(C)c1=O,Potency,[2],inactive
same,Potency,[4],inactive
same,Potency,[6],2.96 µM (active)
NC[C@H]1O[C@H](O[C@H]2[C@@H](O)[C@@H](O[C@H]3O[C@H](CO)[C@@H](O)[C@H](N)[C@@H]3O)[C@H](N)C[C@@H]2N)[C@H](N)C[C@H]1O,Potency,[2],inactive
same,Potency,[7],2.09 µM (active)
same,Potency,[3],inactive
same,Potency,[4],inactive
same,Potency,[6],inactive
Cn1cc(-c2ccc3ncc(Cc4ccc5ncccc5c4)n3n2)cn1,Potency,[2],inactive
same,Potency,[5],inactive
same,Potency,[3],inactive
same,Potency,[4],inactive
same,Potency,[6],inactive
OCC(O)C(O)C(O)CO (configuration not stated),Potency,[1],inactive
same,Potency,[2],inactive
same,Potency,[3],inactive
same,Potency,[4],inactive
Cc1cn([C@@H]2O[C@H](CO)[C@@H](O)[C@H]2F)c(=O)[nH]c1=O,Potency,[1],13.2 µM (active)
same,Potency,[3],inactive
same,Potency,[4],inactive
CC(=O)NC(CS)C(=O)O (configuration not stated),Potency,[8],inactive
same,Potency,[7],18.7 µM (active)
same,Potency,[3],inactive
C[C@@]12C[C@@]3(O)O[C@@H](O1)[C@]1(COC(=O)c4ccccc4)[C@@H]3C[C@@]12O[C@@H]1O[C@H](CO)[C@@H](O)[C@H](O)[C@@H]1O,Potency,[2],inactive
same,Potency,[3],inactive
COc1ccc(C(C)=O)c(O)c1,Potency,[1],inactive
same,Potency,[5],inactive
same,Potency,[3],inactive
same,Potency,[4],inactive
same,Potency,[6],4.69 µM (active)
CC(C)(C)[C@H](NC(=O)c1ccc(N)c(Cl)c1)C(=O)N1CCC[C@@H]1C(=O)N[C@H](C#N)CC(=O)O,viability (% of DMSO),[2],125% [at 3.51 µM] (inactive)
same,viability (% of control),[5],110% [at 3.51 µM] (inactive)
same,"viability, % of control",[3],122% [at 3.51 µM] (inactive)
same,viability,[4],103% [at 3.51 µM] (inactive)
same,viability (% of control),[6],120% [at 3.51 µM] (inactive)
CC(C)(C)[N+]([O-])=Cc1ccc(S(=O)(=O)O)cc1S(=O)(=O)O,Potency,[8],inactive
same,Potency,[2],inactive
same,Potency,[5],inactive
same,Potency,[3],inactive
same,Potency,[4],inactive
OCc1ccccc1O[C@@H]1O[C@H](CO)[C@H](O)[C@H](O)[C@H]1O,Potency,[1],inactive
same,Potency,[2],inactive
same,Potency,[3],11.8 µM (active)
same,Potency,[4],inactive
same,Potency,[6],20.9 µM (active)
N#CC(=Cc1ccc(O)c(O)c1)C(=O)NCc1ccccc1,Potency,[8],8.33 µM (active)
same,Potency,[4],inactive
same,Potency,[6],26.4 µM (active)
CC(C)(O)[C@H]1CC[C@@](C)([C@H]2[C@@H](O)C[C@@]3(C)[C@@H]4C[C@H](O[C@@H]5O[C@H](CO)[C@@H](O)[C@H](O)[C@@H]5O)[C@H]5C(C)(C)[C@@H](O[C@@H]6OC[C@@H](O)[C@H](O)[C@@H]6O)CC[C@@]56C[C@@]46CC[C@]23C)O1,Potency,[2],inactive
same,Potency,[5],inactive
same,Potency,[3],inactive
same,Potency,[4],inactive
CCCCOc1ccc(C(=O)Nc2ccc(F)cc2F)cc1,viability,[9],103% (active)
same,Potency,[3],inactive
CC(N[C@H]1CCCC[C@H]1NC(=O)c1ccc(Cl)cc1)c1cccc2ccccc12 (some centres not stated),Potency,[2],inactive
same,Potency,[5],inactive
same,Potency,[4],inactive
same,Potency,[6],8.33 µM (active)
COc1cc(C)c(C=CC(C)=CC=CC(C)=CC(=O)O)c(C)c1C,Potency,[2],inactive
same,Potency,[3],inactive
same,Potency,[4],inactive
same,Potency,[6],inactive
CN[C@@H]1C[C@H]2O[C@@](C)([C@H]1OC)n1c3ccccc3c3c4c(c5c6ccccc6n2c5c31)C(=O)N[C@H]4O,Potency,[8],0.148 µM (active)
same,Potency,[2],1.66 µM (active)
same,Potency,[7],1.48 µM (active)
same,Potency,[3],0.118 µM (active)
same,Potency,[4],0.935 µM (active)
same,Potency,[6],0.332 µM (active)
C=C1CCC2[C@](C)(CO)C(O)CC[C@]2(C)C1CC=C1C(=O)OCC1O (some centres not stated),Potency,[1],inactive
same,Potency,[4],inactive
C[C@@H](Cc1cc2c(c(C(N)=O)c1)N(CCCO)CC2)NCCOc1ccccc1OCC(F)(F)F,Potency,[2],inactive
same,Potency,[5],inactive
same,Potency,[3],inactive
C[N+]1(C)[C@@H]2C[C@@H](OC(=O)C(O)(c3cccs3)c3cccs3)C[C@H]1[C@@H]1O[C@@H]12,Potency,[1],inactive
same,Potency,[5],inactive
same,Potency,[3],inactive
same,Potency,[4],inactive
O=C(NCc1ccccc1)[C@H](Cc1ccccc1)NC(=O)[C@@H]1O[C@@H]1C(=O)NCCc1ccc(O)cc1,Potency,[1],23.5 µM (active)
same,Potency,[7],20.9 µM (active)
same,Potency,[3],inactive
same,Potency,[6],1.18 µM (active)
O=C(O)[C@H](CC(=O)N1C[C@@H]2CCCC[C@H]2C1)Cc1ccccc1,Potency,[8],inactive
same,Potency,[2],inactive
same,Potency,[3],inactive
Cc1cnn(C)c1C(=O)Nc1cc(Nc2ccc3c(C=Cc4ccccn4)n[nH]c3c2)ccc1F,Potency,[1],2.96 µM (active)
same,Potency,[2],33.2 µM (active)
same,Potency,[3],14.8 µM (active)
same,Potency,[6],20.9 µM (active)
N#Cc1cc(NC(=O)Nc2nnc(-c3ccncc3)s2)ccc1-c1cn[nH]c1,Potency,[2],inactive
same,Potency,[3],inactive
same,Potency,[4],inactive
c1coc(CNc2ncnc3nc[nH]c23)c1,Potency,[9],inactive
same,Potency,[2],inactive
same,Potency,[7],1.87 µM (active)
same,Potency,[3],inactive
same,Potency,[4],inactive
CN(C)CC[C@H](c1ccc(Cl)cc1)c1ccccn1,Potency,[2],inactive
same,Potency,[3],inactive
same,Potency,[6],16.6 µM (active)
C[C@H]1O[C@H](O[C@H]2[C@H](O)[C@@H](O)[C@@H](O[C@H]3[C@H](O)[C@@H](O)C(O)O[C@H]3CO)O[C@H]2CO)[C@H](O)[C@@H](O)[C@H]1N[C@H]1C=C(CO)[C@@H](O)[C@H](O)[C@@H]1O (some centres not stated),Potency,[2],inactive
same,Potency,[5],inactive
same,Potency,[4],inactive
same,Potency,[6],inactive

# — PubChem BioAssay (NCATS)
